Cycloheximide cs: counter-screen for Shiga toxin inhibitors: cycloheximide protein synthesis inhibition. cell reporter, cycloheximide protein synthesis inhibition counterscreen. max response, %. 300,000 tested, 12% active. AID 2314; in the data active = max response mostly above about 13%, no sharp cut-off; inactive = mostly below about 14%; note: read at 38.3 µM for the half of the compounds with a filed dose
Pf growth 48h: P. falciparum growth inhibition at 48 hours (one generation). P. falciparum luciferase growth in erythrocytes, 48 h. Potency, µM (top dose mostly 28.7 µM), actives largely listed as inhibitors. 310,000 tested, 5.9% active. AID 504832
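Growth was read as firefly luciferase luminescence after a 48 h, 37 C, 5% CO2 exposure of compounds to reporter-bearing P. falciparum cultures (0.1% parasitemia, 2% hematocrit final) in Albumax-supplemented RPMI 1640.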
Shiga toxin inh: blocks Shiga toxin action in Vero cells | 290,000 tested, 9.2% active | Vero cells, Shiga toxin protein synthesis inhibition reporter | inhibition, % at 38.7 µM; in the data active = inhibition mostly above about 28%, no sharp cut-off; inactive = mostly below about 43%
Pf growth 96h: P. falciparum growth inhibition at 96 hour, primary screen for plastid delayed-death inhibitors; P. falciparum luciferase reporter growth, 96 h; Potency, µM (top dose mostly 28.7 µM), actives largely listed as inhibitors; 320,000 tested, 6.9% active
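Cell-based qHTS: luciferase-tagged P. falciparum in erythrocytes (2% hematocrit, 0.05% parasitemia final) incubated with compounds for 96 hours, 37 C, 5% CO2; luciferase detection reagent then added and luminescence measured.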
Of the large screens only hits and unclear results are named; the others gave an inactive call. Rows were chosen to be rich in hits. Some 21% of all compounds tested hit in one or more screens of this group. Unless noted, calls come from the whole dose curve; as a rule, active = well fitted inhibition curve with a large enough effect; inconclusive = small, poorly fitted or top-dose-only effect, or another doubt; inactive = no such curve, though single readings can be large or run the other way.

CCCCCNC(=O)C1CCC(Cn2c(=S)[nH]c3ccccc3c2=O)CC1 (stereo not drawn)	Pf growth 48h inconclusive
COc1ccccc1Nc1nc(N2CCOCC2)nc(N2CCOCC2)n1	Pf growth 48h inconclusive, Pf growth 96h 10.4µM
O=C(NC(N1CCOCC1)C(Cl)(Cl)Cl)c1ccco1 (stereo not drawn)	Cycloheximide cs 70, Shiga toxin inh 128
Cc1cccc(-c2ccc(C=Nc3c(C)n(C)n(-c4ccccc4)c3=O)o2)c1	Cycloheximide cs 28
CC(C)(C)c1n[nH]c(=S)n(/N=C/c2cccs2)c1=O	none
CS(=O)(=O)N(CC(N)=O)c1cccc(Br)c1	Pf growth 96h 3.7µM
COc1ccc(CCCc2nnc(SCC(=O)Nc3nc(C)cs3)n2C)cc1C	Pf growth 48h 13µM (no result: Pf growth 96h)
CCCCCCSc1ccc([C@@H]2[C@H]3C(=O)N(C)C(=O)[C@H]3[C@]3(C(=O)OC)CCCCN23)cc1	Pf growth 48h 13.1µM, Pf growth 96h 11.7µM (no result: Cycloheximide cs, Shiga toxin inh)
CCOc1ccccc1N(C)S(=O)(=O)c1ccc2c(c1)CCN2C(=O)CCC(=O)O	none
Cc1nn(C(=O)c2cccc([N+](=O)[O-])c2)c(C)c1Cl	Pf growth 96h inconclusive
COC(=O)/C(=C\C(=O)c1ccccc1)Nc1cccc(C(F)(F)F)c1	Cycloheximide cs 44.3, Shiga toxin inh 98.0
C=C1OC(CO)(n2cnc3c(N)ncnc32)C(O)C1O (stereo not drawn)	none (no result: Pf growth 48h, Pf growth 96h)
COc1ccc(N=Cc2c(O)n(Cc3ccccc3)c(=S)[nH]c2=O)c(OC)c1	Cycloheximide cs 17, Shiga toxin inh 29
CCN(CC)CCCN(C(=O)c1ccc(OC)cc1)c1nc(-c2ccc(OC)cc2)cs1	Pf growth 48h 1.3µM
CC1CC(C)CN(C(=S)SCc2nc(N)nc(Nc3ccccc3)n2)C1 (stereo not drawn)	Pf growth 48h inconclusive, Pf growth 96h inconclusive
COCCOC(=O)C1=C(C)NC(SCC(=O)NC(C)(C)C)=C(C#N)C1c1ccco1 (stereo not drawn)	Pf growth 48h inconclusive (no result: Pf growth 96h)
CC(=O)Nc1ccc(NC(=S)Nc2ccc(Br)cc2)cc1	none
COc1ccc(CCC(C)NCc2ccc(Cl)c(Cl)c2)cc1 (stereo not drawn)	Pf growth 96h 6.6µM
COc1ccc(OC)c(C(=O)NC(CC(N)=O)c2ccc(NCCN3CCCCC3)c([N+](=O)[O-])c2)c1 (stereo not drawn)	none
COc1ccc(OCc2cccc(C(=O)Nc3cc(C)on3)c2)cc1	Cycloheximide cs 91, Shiga toxin inh active
O=C(Nc1ccccc1Cl)c1cccs1	Cycloheximide cs 27, Shiga toxin inh 104, Pf growth 96h inconclusive
N/C(=N\OC(=O)c1cccc(Cl)c1)c1ccncc1	Cycloheximide cs 39, Shiga toxin inh 59
Cc1ccc(N2CC(C(=O)OCc3nnc(-c4ccccc4)o3)CC2=O)cc1 (stereo not drawn)	none (no result: Cycloheximide cs, Shiga toxin inh)
NC(=O)c1ccc(NC(=O)CN2CCN(Cc3ccccc3)CC2)cc1	none
O=C(NCCCCc1ccccc1)C12CN(Cc3ccccc3)CC1C(c1cccc([N+](=O)[O-])c1)=NO2 (stereo not drawn)	Pf growth 48h 4.7µM, Pf growth 96h inconclusive
O=C(NCc1ccccn1)[C@@H]1C[C@H]1[C@@H](NP(=O)(c1ccccc1)c1ccccc1)c1ccccc1	Pf growth 96h inconclusive
COc1ccccc1NS(=O)(=O)c1ccc2c(c1)CCN2C(=O)CCC(=O)O	Pf growth 96h inconclusive
CCCN(CC1CC1)C(=O)CCc1nnc(C(OC)c2ccccc2)o1 (stereo not drawn)	Shiga toxin inh 46, Pf growth 96h inconclusive
CCC(C)NC(=O)COc1ccc(S(=O)(=O)N2CCOCC2)cc1 (stereo not drawn)	none
O=C(NNc1nc2ccccc2s1)c1ccc(F)cc1	Cycloheximide cs 44, Pf growth 48h 13µM, Shiga toxin inh 89, Pf growth 96h inconclusive
CC(C)N(Cc1ccccc1)C(=O)COC(=O)CCC(=O)c1ccc(F)cc1	none (no result: Cycloheximide cs, Shiga toxin inh)
COc1cccc(OC)c1C(=O)NC(=S)Nc1ccc2c(c1)C(=O)N(C)C2=O	Pf growth 48h 1.7µM, Pf growth 96h inconclusive
Cc1ccccc1C(=O)Nc1cc(S(=O)(=O)N2CCOCC2)ccc1N1CCN(C)CC1	Pf growth 48h inconclusive (no result: Cycloheximide cs, Shiga toxin inh)
FC(F)(F)Oc1ccc(Nc2nc(N3CCOCC3)nc(N3CCOCC3)n2)cc1	Pf growth 48h inconclusive, Pf growth 96h 11.7µM
CC(=O)c1ccc(OCCn2cnc3ccccc32)cc1	none
Cc1ccc(S(=O)(=O)Nc2cnn(-c3ccccc3)c(=O)c2Cl)cc1	Pf growth 48h inconclusive
CCn1c(SCc2nc3ccccc3s2)nnc1-c1ccccc1	Cycloheximide cs 28.1, Shiga toxin inh 61.2 (no result: Pf growth 48h)
CCOC(=O)C1CCCN(C(=O)c2ccccc2NC(C)=O)C1 (stereo not drawn)	none (no result: Pf growth 96h)
COc1ccc(-c2nnc(SCC#N)o2)cc1	Cycloheximide cs 15
COC(=O)c1ccc(NC(=O)CSc2ccccc2)cc1	Cycloheximide cs 31, Shiga toxin inh 64
O=C(CSc1nnc(NC(=O)c2ccccc2)s1)NCC1CCCO1 (stereo not drawn)	Cycloheximide cs 30, Shiga toxin inh 36
N#C/C(=C\c1cn(Cc2ccccc2)c2ccccc12)C(=O)NCc1ccco1	Cycloheximide cs 29, Pf growth 48h inconclusive, Pf growth 96h inconclusive
COc1ccccc1NC(=O)Nc1nc(C(C)(C)C)cs1	Cycloheximide cs 21, Pf growth 48h inconclusive, Pf growth 96h inconclusive
CCc1oc2ccccc2c1C(=O)c1cc(I)c(O)c(I)c1	Pf growth 96h 1.9µM (no result: Cycloheximide cs, Shiga toxin inh)
COc1cc(/C=N/NC(N)=S)ccc1OCc1ccc(C)cc1	Cycloheximide cs 30.3, Pf growth 48h inconclusive, Shiga toxin inh 65.8, Pf growth 96h inconclusive
N#C/C(=C(/O)CSc1ccccn1)c1nc2ccccc2s1	Cycloheximide cs 25
COc1ccc(C(=O)Nc2ccccc2C(=O)Nc2cccnc2)cc1	Shiga toxin inh 49
O=C(O)c1[nH]c2ccc(Cl)cc2c1CC(=O)N1CCN(c2ccccc2)CC1	none (no result: Pf growth 96h)
COc1ccccc1NS(=O)(=O)c1cc(NC(=S)NCCN2CCOCC2)ccc1N1CCOCC1	Pf growth 48h inconclusive, Pf growth 96h 14.7µM
Cc1cccn2c(=O)nc(SCC(=O)NC3CCCC3)nc12	none (no result: Cycloheximide cs, Shiga toxin inh)
O=c1[nH]nc(Sc2ncnc3sccc23)n1CCc1ccccc1	Pf growth 48h 10µM, Pf growth 96h 9.3µM
Cc1cccc2sc(NC(=O)c3ccc(OCC4CCCO4)cc3)nc12 (stereo not drawn)	Cycloheximide cs 45.6, Pf growth 48h inconclusive, Shiga toxin inh 100.4
Cc1cc2c(Nc3ccccc3)ncnc2s1	none
CCOC(=O)c1ccccc1NC(=O)c1ccc2c(SCC(=O)O)c3c(nc2c1)CCCC3	Pf growth 48h 2.3µM, Pf growth 96h inconclusive
Cc1onc(-c2ccccc2Cl)c1C(=O)OCC(=O)c1ccc2c(c1)OCCO2	Cycloheximide cs 59, Shiga toxin inh 121, Pf growth 96h inconclusive
N/C(=N\OC(=O)Cc1cccc2ccccc12)c1ccccn1	Cycloheximide cs 49, Shiga toxin inh 161 (no result: Pf growth 48h)
Cc1ccccc1CN1CCSc2sccc2C1=O	Pf growth 48h inconclusive
Cc1ccccc1NS(=O)(=O)c1cc2c(cc1C)NC(=O)CO2	Pf growth 96h inconclusive
Cc1cccc(NC(=O)CCc2ccccc2)c1C	Pf growth 96h inconclusive

Compound activity deposited in PubChem by National Center for Advancing Translational Sciences (NCATS).
